Data taken from publication PMC7862700, “An all-to-all approach to the identification of sequence-specific readers for epigenetic DNA modifications on cytosine”.

How the values were obtained:
Assay in all cases: DAPPL (digital affinity profiling via proximity ligation, sequencing); 10 mM Tris-HCl pH 7.5, 50 mM NaCl, 1 mM DTT, 4% glycerol, room temperature, 30 min; GST-TFs on glutathione beads, 16-mer random dsDNA library, 0.1% formaldehyde crosslink after washing; high values mean tight binding
Settings in all cases: protein: recombinant; tags: N-terminal GST; dsDNA, one strand shown
SPIB = SPIB (Homo sapiens, UniProt Q01892 1-262)
Method in brief: (§1)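 Human transcription factors fused to GST were expressed in yeast, captured on glutathione beads, given DNA barcodes and pooled with a GST-only negative control. Pools were incubated with 200 nmole of a 16-mer random double-stranded DNA library in Tris/NaCl/DTT/glycerol buffer at room temperature for 30 min. They were then washed, crosslinked with 0.1% formaldehyde, proximity-ligated (BsaI/T4 ligase, 1 h, 37 °C), PCR-amplified and sequenced on an Illumina NextSeq500. Binding signal is each 6-mer's read frequency for a factor divided by its frequency for the GST control.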

FEV = target: T1, FEV (Homo sapiens, UniProt Q99581 1-238)
T1 sequence: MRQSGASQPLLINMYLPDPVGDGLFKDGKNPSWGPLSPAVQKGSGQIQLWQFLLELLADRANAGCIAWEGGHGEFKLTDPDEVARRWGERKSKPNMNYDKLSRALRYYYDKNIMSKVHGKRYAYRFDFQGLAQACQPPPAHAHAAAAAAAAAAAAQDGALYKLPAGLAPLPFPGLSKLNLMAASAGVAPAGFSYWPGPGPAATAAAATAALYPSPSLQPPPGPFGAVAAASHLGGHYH
Method in brief: as §1

ETV1 = ETV1 (Homo sapiens, UniProt P50549 1-477)
Method in brief: as §1

SPDEF = target: T2, SPDEF (Homo sapiens, UniProt O95238 1-335)
T2 sequence: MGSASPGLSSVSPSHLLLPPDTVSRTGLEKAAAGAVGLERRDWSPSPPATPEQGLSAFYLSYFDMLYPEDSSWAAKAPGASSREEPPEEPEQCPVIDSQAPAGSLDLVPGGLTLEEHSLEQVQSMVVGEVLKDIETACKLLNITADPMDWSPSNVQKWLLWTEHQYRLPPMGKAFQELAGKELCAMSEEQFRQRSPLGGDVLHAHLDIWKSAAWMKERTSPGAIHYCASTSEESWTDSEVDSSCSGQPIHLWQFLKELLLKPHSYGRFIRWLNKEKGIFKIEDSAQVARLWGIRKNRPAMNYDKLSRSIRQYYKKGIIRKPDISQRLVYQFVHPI
Method in brief: as §1

ELF5 = target: T3, ELF5 (Homo sapiens, UniProt Q9UKW6-2 1-255)
T3 sequence: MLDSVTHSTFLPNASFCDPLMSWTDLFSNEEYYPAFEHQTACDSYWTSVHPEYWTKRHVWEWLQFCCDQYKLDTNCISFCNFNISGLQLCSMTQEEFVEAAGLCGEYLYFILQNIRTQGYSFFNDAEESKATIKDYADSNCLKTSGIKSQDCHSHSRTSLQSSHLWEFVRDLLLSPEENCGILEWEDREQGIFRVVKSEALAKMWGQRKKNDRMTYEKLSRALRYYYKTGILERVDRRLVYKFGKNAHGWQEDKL
Method in brief: as §1

GABPA = target: T4, GABPA (Homo sapiens, UniProt Q06546 1-454)
T4 sequence: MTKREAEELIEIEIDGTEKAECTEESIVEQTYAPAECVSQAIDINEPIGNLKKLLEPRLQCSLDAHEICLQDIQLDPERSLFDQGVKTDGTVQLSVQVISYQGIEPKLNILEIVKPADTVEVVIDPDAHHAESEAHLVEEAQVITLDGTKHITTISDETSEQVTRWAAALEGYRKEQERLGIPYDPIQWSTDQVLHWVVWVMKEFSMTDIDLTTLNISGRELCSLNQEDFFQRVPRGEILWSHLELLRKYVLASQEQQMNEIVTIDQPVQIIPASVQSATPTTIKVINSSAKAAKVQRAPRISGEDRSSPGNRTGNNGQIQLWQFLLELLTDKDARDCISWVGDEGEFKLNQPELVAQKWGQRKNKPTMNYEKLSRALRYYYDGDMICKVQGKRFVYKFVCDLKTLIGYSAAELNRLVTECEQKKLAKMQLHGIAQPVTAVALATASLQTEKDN
Method in brief: as §1

ELF1 = ELF1 (Homo sapiens, UniProt P32519 1-619)
Method in brief: as §1

EHF = target: T5, EHF (Homo sapiens, UniProt Q9NZC4 1-300)
T5 sequence: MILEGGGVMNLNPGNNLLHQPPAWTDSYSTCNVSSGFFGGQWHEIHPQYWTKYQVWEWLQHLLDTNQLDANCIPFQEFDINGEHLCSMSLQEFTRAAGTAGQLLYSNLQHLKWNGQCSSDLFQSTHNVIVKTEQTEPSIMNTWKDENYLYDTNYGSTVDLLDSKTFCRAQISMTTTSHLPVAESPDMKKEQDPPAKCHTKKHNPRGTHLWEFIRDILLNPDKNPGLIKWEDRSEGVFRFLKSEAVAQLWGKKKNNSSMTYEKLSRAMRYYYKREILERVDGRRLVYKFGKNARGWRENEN
Method in brief: as §1

ETS2 = target: T6, ETS2 (Homo sapiens, UniProt P15036 1-469)
T6 sequence: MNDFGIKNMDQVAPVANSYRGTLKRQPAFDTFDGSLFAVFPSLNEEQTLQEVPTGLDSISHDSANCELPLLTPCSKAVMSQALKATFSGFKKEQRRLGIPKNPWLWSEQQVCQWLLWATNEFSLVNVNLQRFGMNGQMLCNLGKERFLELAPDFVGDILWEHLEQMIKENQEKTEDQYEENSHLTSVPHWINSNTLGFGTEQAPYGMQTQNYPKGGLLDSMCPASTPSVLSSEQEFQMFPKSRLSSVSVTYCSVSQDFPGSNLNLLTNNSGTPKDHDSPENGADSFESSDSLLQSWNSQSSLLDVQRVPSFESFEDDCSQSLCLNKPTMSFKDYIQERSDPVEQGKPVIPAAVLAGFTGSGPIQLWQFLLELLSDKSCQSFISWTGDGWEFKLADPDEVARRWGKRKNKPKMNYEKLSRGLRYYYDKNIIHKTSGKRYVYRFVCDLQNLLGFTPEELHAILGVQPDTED
Method in brief: as §1

ERF = target: T7, ERF (Homo sapiens, UniProt P50548 1-548)
T7 sequence: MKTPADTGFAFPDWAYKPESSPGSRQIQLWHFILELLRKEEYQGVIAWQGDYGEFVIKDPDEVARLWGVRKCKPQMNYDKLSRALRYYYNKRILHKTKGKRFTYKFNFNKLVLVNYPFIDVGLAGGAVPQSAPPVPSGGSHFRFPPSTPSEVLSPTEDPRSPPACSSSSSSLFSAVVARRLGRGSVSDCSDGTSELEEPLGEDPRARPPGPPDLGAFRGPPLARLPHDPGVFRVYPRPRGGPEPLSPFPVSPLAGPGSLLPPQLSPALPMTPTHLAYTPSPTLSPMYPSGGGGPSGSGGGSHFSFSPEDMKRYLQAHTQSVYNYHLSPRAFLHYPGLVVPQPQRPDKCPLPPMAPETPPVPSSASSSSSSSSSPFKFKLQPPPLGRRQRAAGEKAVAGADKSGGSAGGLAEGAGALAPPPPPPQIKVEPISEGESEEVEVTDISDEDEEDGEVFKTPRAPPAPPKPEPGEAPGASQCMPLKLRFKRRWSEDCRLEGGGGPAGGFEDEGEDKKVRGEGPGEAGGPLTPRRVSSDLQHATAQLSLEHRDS
Method in brief: as §1

ETV3L = target: T8, ETV3L (Homo sapiens, UniProt Q6ZN32 1-361)
T8 sequence: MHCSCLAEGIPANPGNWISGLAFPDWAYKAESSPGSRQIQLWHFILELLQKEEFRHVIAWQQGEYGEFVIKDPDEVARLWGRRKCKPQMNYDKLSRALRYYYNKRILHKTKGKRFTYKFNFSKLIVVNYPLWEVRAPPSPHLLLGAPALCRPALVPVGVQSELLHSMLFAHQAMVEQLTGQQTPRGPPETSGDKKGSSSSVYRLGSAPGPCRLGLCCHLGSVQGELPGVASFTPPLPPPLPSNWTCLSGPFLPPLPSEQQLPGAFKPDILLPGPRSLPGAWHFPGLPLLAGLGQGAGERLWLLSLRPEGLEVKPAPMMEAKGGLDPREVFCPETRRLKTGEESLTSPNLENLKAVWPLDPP
Method in brief: as §1

ETV3 = target: T9, ETV3 (Homo sapiens, UniProt P41162-2 1-143)
T9 sequence: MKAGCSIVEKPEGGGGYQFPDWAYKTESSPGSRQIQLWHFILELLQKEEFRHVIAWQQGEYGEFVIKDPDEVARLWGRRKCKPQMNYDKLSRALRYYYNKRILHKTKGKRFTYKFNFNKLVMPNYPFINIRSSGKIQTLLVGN
Method in brief: as §1

ETV7 = target: T10, ETV7 (Homo sapiens, UniProt Q9Y603 1-341)
T10 sequence: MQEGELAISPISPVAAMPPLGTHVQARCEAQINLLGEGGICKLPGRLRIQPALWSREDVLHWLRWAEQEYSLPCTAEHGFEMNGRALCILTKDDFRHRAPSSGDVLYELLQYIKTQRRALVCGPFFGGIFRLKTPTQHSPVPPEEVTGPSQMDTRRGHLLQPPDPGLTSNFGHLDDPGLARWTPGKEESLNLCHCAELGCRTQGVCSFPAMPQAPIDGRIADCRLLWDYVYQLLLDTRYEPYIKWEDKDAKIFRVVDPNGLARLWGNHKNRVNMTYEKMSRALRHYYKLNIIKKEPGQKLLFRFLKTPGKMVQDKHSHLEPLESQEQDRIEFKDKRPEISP
Method in brief: as §1

ETV6 = ETV6 (Homo sapiens, UniProt P41212 1-452)
Method in brief: as §1

Sequence of ETV6 (P41212 whole entry): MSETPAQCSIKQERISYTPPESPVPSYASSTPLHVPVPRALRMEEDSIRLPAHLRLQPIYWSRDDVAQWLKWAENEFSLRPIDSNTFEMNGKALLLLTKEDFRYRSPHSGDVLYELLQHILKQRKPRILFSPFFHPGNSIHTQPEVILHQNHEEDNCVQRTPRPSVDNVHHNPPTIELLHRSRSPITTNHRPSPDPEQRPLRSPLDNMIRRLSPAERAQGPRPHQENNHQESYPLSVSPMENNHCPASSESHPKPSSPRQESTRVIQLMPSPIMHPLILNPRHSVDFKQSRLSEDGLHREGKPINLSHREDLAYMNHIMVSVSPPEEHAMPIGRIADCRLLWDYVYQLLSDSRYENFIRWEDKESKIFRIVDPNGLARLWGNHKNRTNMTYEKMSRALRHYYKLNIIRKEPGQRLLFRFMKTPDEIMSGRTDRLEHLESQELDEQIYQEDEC
Sequence of ELF1 (P32519 whole entry): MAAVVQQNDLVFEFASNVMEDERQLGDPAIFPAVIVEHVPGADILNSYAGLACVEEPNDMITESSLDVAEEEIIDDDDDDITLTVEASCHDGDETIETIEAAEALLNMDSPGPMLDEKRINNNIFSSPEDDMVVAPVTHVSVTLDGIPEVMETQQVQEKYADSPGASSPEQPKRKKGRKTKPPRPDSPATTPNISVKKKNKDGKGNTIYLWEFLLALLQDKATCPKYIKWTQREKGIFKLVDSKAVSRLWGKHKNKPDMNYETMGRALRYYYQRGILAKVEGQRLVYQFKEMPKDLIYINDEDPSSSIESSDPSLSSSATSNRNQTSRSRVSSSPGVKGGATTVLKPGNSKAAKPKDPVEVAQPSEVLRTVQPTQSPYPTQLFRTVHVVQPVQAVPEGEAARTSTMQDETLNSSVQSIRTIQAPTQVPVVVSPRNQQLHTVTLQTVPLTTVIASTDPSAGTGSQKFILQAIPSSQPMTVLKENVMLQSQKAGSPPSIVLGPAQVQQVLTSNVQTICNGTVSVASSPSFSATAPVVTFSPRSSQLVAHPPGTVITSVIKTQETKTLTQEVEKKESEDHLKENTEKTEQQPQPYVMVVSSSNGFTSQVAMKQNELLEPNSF
Sequence of SPIB (Q01892 whole entry, the tested form may be a part): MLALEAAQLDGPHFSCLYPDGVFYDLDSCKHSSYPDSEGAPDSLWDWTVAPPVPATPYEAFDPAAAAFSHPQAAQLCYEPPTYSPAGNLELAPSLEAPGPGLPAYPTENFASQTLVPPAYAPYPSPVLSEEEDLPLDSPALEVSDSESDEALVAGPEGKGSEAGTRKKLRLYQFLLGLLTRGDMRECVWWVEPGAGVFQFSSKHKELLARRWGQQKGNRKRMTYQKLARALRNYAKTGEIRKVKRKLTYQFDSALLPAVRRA
Sequence of ETV1 (P50549 whole entry): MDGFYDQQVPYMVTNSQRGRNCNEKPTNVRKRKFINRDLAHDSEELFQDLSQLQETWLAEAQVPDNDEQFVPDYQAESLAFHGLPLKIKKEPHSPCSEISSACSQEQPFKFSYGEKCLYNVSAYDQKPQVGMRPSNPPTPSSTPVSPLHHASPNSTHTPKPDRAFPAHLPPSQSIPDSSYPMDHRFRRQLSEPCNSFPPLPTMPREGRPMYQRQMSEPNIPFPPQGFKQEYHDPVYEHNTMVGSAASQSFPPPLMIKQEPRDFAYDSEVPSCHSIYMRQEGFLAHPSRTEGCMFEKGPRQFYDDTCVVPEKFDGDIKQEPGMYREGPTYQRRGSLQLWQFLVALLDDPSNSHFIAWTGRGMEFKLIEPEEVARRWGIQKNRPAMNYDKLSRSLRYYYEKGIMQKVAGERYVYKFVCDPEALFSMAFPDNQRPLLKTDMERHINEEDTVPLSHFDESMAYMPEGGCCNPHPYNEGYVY

## CGGTAC
SPIB
  binding signal: 1.06 fold enrichment (6-mer frequency, TF over GST control)
FEV
  binding signal: 1.05 fold enrichment (6-mer frequency, TF over GST control)
ETV1
  binding signal: 1.01 fold enrichment (6-mer frequency, TF over GST control)
SPDEF
  binding signal: 1.07 fold enrichment (6-mer frequency, TF over GST control)
ELF5
  binding signal: 1.02 fold enrichment (6-mer frequency, TF over GST control)

## GGCCAC
GABPA
  binding signal: 1.02 fold enrichment (6-mer frequency, TF over GST control)
ELF1
  binding signal: 1.03 fold enrichment (6-mer frequency, TF over GST control)
EHF
  binding signal: 1.03 fold enrichment (6-mer frequency, TF over GST control)
FEV
  binding signal: 1.05 fold enrichment (6-mer frequency, TF over GST control)
ETS2
  binding signal: 1 fold enrichment (6-mer frequency, TF over GST control)

## GACGAA
ERF
  binding signal: 1.01 fold enrichment (6-mer frequency, TF over GST control)

## GTCTGC
GABPA
  binding signal: 1.01 fold enrichment (6-mer frequency, TF over GST control)

## TGGGCC
ERF
  binding signal: 1.03 fold enrichment (6-mer frequency, TF over GST control)

## GCTGTC
EHF
  binding signal: 1 fold enrichment (6-mer frequency, TF over GST control)
ERF
  binding signal: 1.03 fold enrichment (6-mer frequency, TF over GST control)

## GTATAG
ETV3L
  binding signal: 1 fold enrichment (6-mer frequency, TF over GST control)

## GACCCT
ERF
  binding signal: 1.05 fold enrichment (6-mer frequency, TF over GST control)

## GATGTG
SPDEF
  binding signal: 1.18 fold enrichment (6-mer frequency, TF over GST control)
ETV3
  binding signal: 1.01 fold enrichment (6-mer frequency, TF over GST control)

## GACGAT
ERF
  binding signal: 1.02 fold enrichment (6-mer frequency, TF over GST control)
ETV7
  binding signal: 1 fold enrichment (6-mer frequency, TF over GST control)

## CGGAAT
SPDEF
  binding signal: 1 fold enrichment (6-mer frequency, TF over GST control)
ETV3
  binding signal: 1.02 fold enrichment (6-mer frequency, TF over GST control)
ETV6
  binding signal: 1.01 fold enrichment (6-mer frequency, TF over GST control)

## GGGAAG
ETV6
  binding signal: 1.04 fold enrichment (6-mer frequency, TF over GST control)
